Records with an inconclusive call do not appear. The source made the active and inactive calls. Unless noted, calls follow the shape of the dose curve; as a rule, active = well fitted curve in the direction sought with a large enough effect in the repeat runs; inconclusive = weak or mixed curves; inactive = no such curve, though single readings can be large; an effect the other way counts as inactive or inconclusive.
Assays:
[1] = qHTS assay to identify small molecule agonists of the peroxisome proliferator-activated receptor delta (PPARd) signaling pathway - cell viability counter screen (AID 743211); also: % is scaled to controls: 0 for no effect and ±100 for the full control effect; nearly all actives have a fitted effect of over 55% in size
Outline: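 Counter screen for cytotoxicity run in parallel with the PPARd reporter screen. Beta-lactamase reporter HEK293H cells exposed to compounds 17 h; ATP-based CellTiter-Glo luminescence quantified viability.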

[2] = molecular target: Peroxisome proliferator-activated receptor delta (Homo sapiens) (UniProt Q03181); assay: qHTS assay to identify small molecule agonists of the peroxisome proliferator-activated receptor delta (PPARd) signaling pathway (AID 743212; calls by dose curve; also: % is scaled to controls: 0 for no effect and ±100 for the full control effect)
Peroxisome proliferator-activated receptor delta (Homo sapiens), sequence (Q03181 whole entry, looked up): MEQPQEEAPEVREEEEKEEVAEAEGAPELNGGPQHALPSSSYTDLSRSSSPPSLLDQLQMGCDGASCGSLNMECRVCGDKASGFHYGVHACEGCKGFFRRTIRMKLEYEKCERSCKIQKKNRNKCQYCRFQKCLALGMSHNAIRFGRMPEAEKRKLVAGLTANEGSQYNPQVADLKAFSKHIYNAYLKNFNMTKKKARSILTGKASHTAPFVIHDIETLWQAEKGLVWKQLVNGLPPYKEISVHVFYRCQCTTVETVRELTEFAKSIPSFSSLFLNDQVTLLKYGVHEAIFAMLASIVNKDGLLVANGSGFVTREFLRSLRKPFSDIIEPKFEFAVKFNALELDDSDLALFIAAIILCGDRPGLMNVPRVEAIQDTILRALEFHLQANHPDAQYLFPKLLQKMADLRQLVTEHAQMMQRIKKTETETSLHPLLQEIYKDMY
Outline: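 Read-out: beta-lactamase FRET fluorescence after 2 h room-temperature incubation with LiveBLAzer B/G substrate. Cells were HEK293H carrying a UAS-bla reporter for PPARd, treated at 37 C with DMSO-dissolved compounds.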

[3] = qHTS assay to identify small molecule antagonists of the peroxisome proliferator-activated receptor delta (PPARd) signaling pathway - cell viability counter screen (AID 743213); also: % is scaled to controls: 0 for no effect and ±100 for the full control effect; nearly all actives have a fitted effect of over 50% in size
Outline: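 HEK293H PPARd UAS-bla cells, 5 h pre-incubation, compound + L165041 300 nM final, 17 h 37 C; B/G FRET substrate 2 h RT; then CellTiter-Glo 30 min RT, luminescence.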

[4] = molecular target: Peroxisome proliferator-activated receptor delta (Homo sapiens) (UniProt Q03181); assay: qHTS assay to identify small molecule antagonists of the peroxisome proliferator-activated receptor delta (PPARd) signaling pathway (AID 743215; active = well fitted inhibition curve with a large enough effect in the signal ratio in the repeat runs, not every such curve was filed as active; the % refers to the signal ratio;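 also: cells stimulated with agonist L165041 at 300 nM final during compound exposure; series mostly up to about 62 µM; % is scaled to controls: 0 for no effect and ±100 for the full control effect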)
Outline: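 Plated HEK293H PPARd-bla cells rested 5 h at 37 C and 5% CO2. Compound, then agonist L165041 at 300 nM final, was added; 17 h at 37 C followed. Substrate loading, 2 h room temperature, fluorescence measured.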

[5] = qHTS assay to identify small molecule antagonists of the farnesoid-X-receptor (FXR) signaling pathway - cell viability counter screen (AID 743221; active = well fitted cell-killing curve with a large enough effect in the repeat runs, not every such curve was filed as active; also: % is scaled to controls: 0 for no effect and ±100 for the full control effect; nearly all actives have a fitted effect of over 50% in size)
Outline: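 Multiplexed counter screen: viability of FXR-bla HEK 293T cells under agonist stimulation by chenodeoxycholic acid (50 uM, final) and test compound for 16 h at 37 C, measured by CellTiter-Glo luminescence in the reporter wells.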

[6] = molecular target: Vitamin D3 receptor (Homo sapiens) (UniProt P11473); assay: qHTS assay to identify small molecule agonists of the vitamin D receptor (VDR) signaling pathway (AID 743222; calls by dose curve; also: % is scaled to controls: 0 for no effect and ±100 for the full control effect)
Vitamin D3 receptor (Homo sapiens), sequence (P11473 whole entry, looked up): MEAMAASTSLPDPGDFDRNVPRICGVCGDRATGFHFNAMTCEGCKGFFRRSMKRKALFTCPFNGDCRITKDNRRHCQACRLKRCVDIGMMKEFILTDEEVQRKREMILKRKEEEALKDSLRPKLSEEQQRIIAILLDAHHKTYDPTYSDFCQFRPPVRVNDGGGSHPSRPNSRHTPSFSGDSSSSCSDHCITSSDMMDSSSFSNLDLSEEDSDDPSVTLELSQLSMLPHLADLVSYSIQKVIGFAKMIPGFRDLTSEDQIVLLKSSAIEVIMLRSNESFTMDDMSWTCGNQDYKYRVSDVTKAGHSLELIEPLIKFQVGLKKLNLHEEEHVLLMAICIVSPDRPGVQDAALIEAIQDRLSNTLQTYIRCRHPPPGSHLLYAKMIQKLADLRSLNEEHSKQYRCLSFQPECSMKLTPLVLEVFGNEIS
Outline: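 Fluorescence from cleaved LiveBLAzer B/G FRET substrate served as readout. VDR-bla cells had been treated 16 h at 37C with test compounds in DMSO, following a 4 h settling period, and substrate was loaded for 2 h at RT.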

[7] = molecular target: Vitamin D3 receptor (Homo sapiens) (UniProt P11473); assay: qHTS assay to identify small molecule antagonists of the vitamin D receptor (VDR) signaling pathway (AID 743223; active = well fitted inhibition curve with a large enough effect in the signal ratio in the repeat runs, not every such curve was filed as active; the % refers to the signal ratio; also: % is scaled to controls: 0 for no effect and ±100 for the full control effect)
Outline: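 Cells carrying a VDR-driven beta-lactamase reporter (VDR-bla) were co-treated with compound and 3 nM final 1alpha,25-dihydroxyvitamin D3 for 16 h at 37C; reporter activity was measured as FRET substrate fluorescence after 2 h at room temperature.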

[8] = qHTS assay to identify small molecule agonists of the vitamin D receptor (VDR) signaling pathway - cell viability counter screen (AID 743224); also: series mostly up to about 63 µM; % is scaled to controls: 0 for no effect and ±100 for the full control effect; nearly all actives have a fitted effect of over 50% in size
Outline: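 Compounds were pin-transferred onto VDR-bla cells plated 4 h earlier; following 16 h incubation at 37C, cell viability was quantified by CellTiter-Glo luminescence after 30 min at room temperature.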

[9] = qHTS assay to identify small molecule antagonists of the vitamin D receptor (VDR) signaling pathway - cell viability counter screen (AID 743225); also: % is scaled to controls: 0 for no effect and ±100 for the full control effect; nearly all actives have a fitted effect of over 50% in size
Outline: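 HEK293T VDR-bla; cpd + 1a,25-(OH)2D3 3 nM final, 16 h 37C/5% CO2; B/G FRET substrate 2 h RT; then CellTiter-Glo 30 min RT, luminescence.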

[10] = qHTS assay to identify small molecule agonists of the NFkB signaling pathway (AID 1159509; active = well fitted curve in the direction sought with a large enough effect in the signal ratio in the repeat runs, not every such curve was filed as active; the % refers to the signal ratio)
Outline: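 Beta-lactamase reporter assay run in quantitative high-throughput format on an NF-kB-responsive ME-180 line, with 5 hr compound treatment and a FRET-based blue/green fluorescence readout.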

[11] = qHTS assay to identify small molecule agonists of the NFkB signaling pathway - cell viability counter screen (AID 1159515; calls by dose curve; also: series mostly up to about 61 µM; % is scaled to controls: 0 for no effect and ±100 for the full control effect; nearly all actives have a fitted effect of over 55% in size)
Outline: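 Parallel cytotoxicity counter screen in ME-180 cells carrying an NFkB-response-element beta-lactamase reporter, 2,000 cells/well. Compound exposure lasted 5 hr at 37 C, 5% CO2. Cell viability was quantified by CellTiter-Glo luminescence.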

[12] = qHTS assay to identify small molecule agonists of the endoplasmic reticulum stress response signaling pathway (AID 1159516; active = well fitted activation curve with a large enough effect in the signal ratio in the repeat runs, not every such curve was filed as active; the % refers to the signal ratio; also: % is scaled to controls: 0 for no effect and ±100 for the full control effect)
Outline: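 Using a HeLa line with an ESRE-driven beta-lactamase gene, agonist activity was measured by FRET substrate fluorescence (460 and 530 nm emission) after cells were treated with compounds for 5 hr at 37 C and 5% CO2.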

[13] = qHTS assay to identify small molecule agonists of the endoplasmic reticulum stress response signaling pathway - cell viability counter screen (AID 1159517; calls by dose curve)
Outline: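 Steps: seed 1,500 ESRE-bla HeLa cells per well; incubate overnight at 37 C, 5% CO2; add compounds in DMSO for 5 hr; run FRET substrate 2 hr RT; add CellTiter-Glo, wait 30 min, read luminescence.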

[14] = qHTS assay to identify small molecule antagonists of the retinoid-related orphan receptor gamma (ROR-gamma) signaling pathway - cell viability counter screen (AID 1159520)
Outline: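 Tet-on ROR gamma CHO cells were given compounds for 2 hr, then doxycycline hyclate at 1 uM final, and incubated 16 hr at 37 C. Viability was measured as ATP content by CellTiter-Glo luminescence.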

[15] = molecular target: Nuclear receptor ROR-gamma (Homo sapiens) (UniProt P51449); assay: qHTS assay to identify small molecule antagonists of the retinoid-related orphan receptor gamma (ROR-gamma) signaling pathway (AID 1159521)
Outline: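 Cells were plated, rested 4 h at 37 C, exposed to compounds for 2 h, then given 1 uM final doxycycline hyclate to induce RORγ expression. After 16 h, ONE-Glo luminescence from the ROR response element reporter was measured.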

[16] = qHTS assay to identify small molecule agonists of the AP-1 signaling pathway - cell viability counter screen (AID 1159525; calls by dose curve; also: nearly all actives have a fitted effect of over 55% in size)
Outline: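 Same-well cytotoxicity counter screen of the Tox21 10K library in ME-180 cells. The readout is ATP-dependent luminescence after 5 h compound treatment. Data are normalised to DMSO and tetra n-octyl ammonium bromide controls.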

[17] = qHTS assay to identify small molecule agonists of the AP-1 signaling pathway (AID 1159526; calls by dose curve; also: % is scaled to controls: 0 for no effect and ±100 for the full control effect)
[18] = qHTS assay to identify small molecule agonists of the farnesoid-X-receptor (FXR) signaling pathway - cell viability counter screen (AID 743218); also: % is scaled to controls: 0 for no effect and ±100 for the full control effect; nearly all actives have a fitted effect of over 45% in size
Outline: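 Viability of FXR-bla HEK 293T cells is measured by ATP-based CellTiter-Glo luminescence following 16 h compound treatment at 37 C and a prior 2 h room-temperature beta-lactamase substrate step.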

[19] = molecular target: Bile acid receptor (Homo sapiens) (UniProt Q96RI1); assay: qHTS assay to identify small molecule agonists of the farnesoid-X-receptor (FXR) signaling pathway (AID 743220; active = well fitted activation curve with a large enough effect in the signal ratio in the repeat runs, not every such curve was filed as active; the % refers to the signal ratio; also: % is scaled to controls: 0 for no effect and ±100 for the full control effect)
Bile acid receptor (Homo sapiens), sequence (Q96RI1 whole entry, looked up): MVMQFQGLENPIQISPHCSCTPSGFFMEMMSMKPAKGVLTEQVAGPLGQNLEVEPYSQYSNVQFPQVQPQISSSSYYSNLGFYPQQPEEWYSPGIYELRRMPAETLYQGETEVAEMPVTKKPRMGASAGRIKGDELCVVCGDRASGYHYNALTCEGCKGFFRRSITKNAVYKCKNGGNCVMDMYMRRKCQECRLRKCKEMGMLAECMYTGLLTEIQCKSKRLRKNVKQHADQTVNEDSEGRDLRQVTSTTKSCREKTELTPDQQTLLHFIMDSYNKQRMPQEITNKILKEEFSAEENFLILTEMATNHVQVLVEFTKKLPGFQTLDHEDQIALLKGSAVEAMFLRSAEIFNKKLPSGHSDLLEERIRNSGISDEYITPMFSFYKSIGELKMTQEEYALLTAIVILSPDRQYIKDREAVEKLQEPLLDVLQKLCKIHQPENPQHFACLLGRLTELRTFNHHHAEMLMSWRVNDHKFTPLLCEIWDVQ
Outline: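 FXR-UAS-bla HEK 293T cells carrying a UAS-driven beta-lactamase reporter were plated for 5 h at 37C/5% CO2, then exposed to DMSO-dissolved Tox21 10K compounds for 16 h at 37C. A LiveBLAzer B/G FRET substrate was loaded for 2 h at room temperature before fluorescence reading.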

[20] = molecular target: Bile acid receptor (Homo sapiens) (UniProt Q96RI1); assay: qHTS assay to identify small molecule antagonists of the farnesoid-X-receptor (FXR) signaling pathway (AID 743217; active = well fitted inhibition curve with a large enough effect in the signal ratio in the repeat runs, not every such curve was filed as active; the % refers to the signal ratio; also: % is scaled to controls: 0 for no effect and ±100 for the full control effect)
Outline: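 Screen of the Tox21 10K library in quantitative HTS format using FXR-UAS-bla HEK 293T reporter cells. Agonist chenodeoxycholic acid, 50 uM final, added with compounds; 16 h incubation at 37 °C; beta-lactamase FRET fluorescence measured.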

CC(C=O)Cc1ccc(C(C)C)cc1 (stereo not drawn)
inactive: Potency [1] | outcome [2] | Potency [3] | outcome [4] | Potency [5] | outcome [6] | outcome [7] | outcome [8] | outcome [9] | outcome [10] | outcome [11] | outcome [12] | outcome [13] | Potency [14] | Potency [15] | outcome [16] | Potency [17]

COC(=O)CCCCCCCCC(=O)OC
inactive: Potency [1] | outcome [2] | Potency [3] | outcome [4] | outcome [18] | outcome [19] | Potency [5] | outcome [6] | outcome [7] | outcome [8] | outcome [9] | outcome [10] | outcome [11] | outcome [12] | outcome [13] | Potency [14] | Potency [15] | outcome [16] | Potency [17]

NC(=S)Nc1cccc2ccccc12
inactive: activity change, negative = cytotoxicity [1] -1.16% [at 5.95 µM] | activation [2] -6.49% [at 5.95 µM] | viability change, negative = cytotoxic [3] 5.98% [at 6.26 µM] | ratio activity, negative = inhibition [4] -0.221% [at 6.26 µM] | viability change, negative = cytotoxic [18] 18.3% [at 5.95 µM] | activation [6] 4.28% [at 6.01 µM] | activity change, negative = inhibition [7] -15.5% [at 6.95 µM] | activity change, negative = cytotoxicity [8] 6.68% [at 5.95 µM] | viability change, negative = cytotoxic [9] -0.0846% [at 6.95 µM] | activation [10] -0.909% [at 6.95 µM] | activity, negative = cytotoxic [11] -2.24% [at 6.95 µM] | activation [12] -3.75% [at 6.95 µM] | activity change, negative = cytotoxicity [13] 2.64% [at 6.95 µM] | activity, negative = cytotoxicity [14] 13.1% [at 8.39 µM] | activity change, negative = inhibition [15] 10.3% [at 8.39 µM] | viability change, negative = cytotoxic [16] -1.31% [at 6.97 µM] | activation [17] -4.57% [at 6.97 µM]

C=C(C)C(=O)OCCCCCCCCCCCCCCCCCC
inactive: Potency [1] | outcome [2] | Potency [3] | outcome [4] | Potency [5] | outcome [6] | outcome [7] | outcome [8] | outcome [9] | outcome [10] | outcome [11] | outcome [12] | outcome [13] | activity, negative = cytotoxicity [14] -0.822% [at 19 µM] | activity change, negative = inhibition [15] 0.457% [at 19 µM] | viability change, negative = cytotoxic [16] 1.55% [at 15.8 µM] | activation [17] 0.371% [at 15.8 µM]

O=C1CC2(CCCC2)CC(=O)N1
inactive: Potency [1] | outcome [2] | Potency [3] | outcome [4] | outcome [20] | outcome [18] | outcome [19] | Potency [5] | outcome [7] | outcome [8] | outcome [9] | outcome [10] | outcome [11] | outcome [12] | outcome [13] | Potency [14] | Potency [15] | outcome [16] | Potency [17]

NCC[C@H](O)C(=O)N[C@@H]1C[C@H](N)[C@@H](O[C@H]2O[C@H](CN)[C@@H](O)[C@H](O)[C@H]2O)[C@H](O)[C@H]1O[C@H]1O[C@H](CO)[C@@H](O)[C@H](N)[C@H]1O
inactive: activity change, negative = cytotoxicity [1] 6.61% [at 0.55 µM] | activation [2] 0% [at 0.55 µM] | viability change, negative = cytotoxic [3] -2.06% [at 0.575 µM] | ratio activity, negative = inhibition [4] 4.4% [at 0.575 µM] | activity change, negative = cytotoxicity [5] 9.05% [at 0.55 µM] | activity change, negative = cytotoxicity [8] 7.01% [at 0.55 µM] | viability change, negative = cytotoxic [9] 0.0036% [at 0.628 µM] | activation [10] 0.167% [at 0.628 µM] | activity, negative = cytotoxic [11] 8.7% [at 0.628 µM] | activation [12] -0.818% [at 0.628 µM] | activity change, negative = cytotoxicity [13] 6.85% [at 0.628 µM] | activity, negative = cytotoxicity [14] 3.36% [at 0.349 µM] | activity change, negative = inhibition [15] 19% [at 0.35 µM] | viability change, negative = cytotoxic [16] 8.93% [at 0.29 µM] | activation [17] 12.3% [at 0.29 µM]

OCC(O)[C@@H](O)[C@H](O)[C@H](O)CO[C@H]1O[C@H](CO)[C@@H](O)[C@H](O)[C@H]1O (stereo partly drawn)
inactive: Potency [1] | outcome [2] | Potency [3] | outcome [4] | outcome [18] | Potency [5] | outcome [8] | outcome [9] | outcome [10] | outcome [11] | outcome [12] | outcome [13] | Potency [14] | Potency [15] | outcome [16] | Potency [17]

Nc1cc(N)cc(C(=O)O)c1
inactive: Potency [1] | outcome [2] | Potency [3] | outcome [4] | outcome [19] | Potency [5] | outcome [6] | outcome [7] | outcome [8] | outcome [9] | outcome [10] | outcome [11] | outcome [12] | outcome [13] | Potency [14] | Potency [15] | outcome [16] | Potency [17]

CCCCNc1ccccc1
inactive: Potency [1] | outcome [2] | Potency [3] | outcome [4] | outcome [19] | Potency [5] | outcome [7] | outcome [8] | outcome [9] | outcome [10] | outcome [11] | outcome [12] | outcome [13] | Potency [14] | Potency [15] | outcome [16] | Potency [17]

CC(=O)OC(C)(C)C
inactive: Potency [1] | outcome [2] | Potency [3] | outcome [4] | outcome [18] | Potency [5] | outcome [8] | outcome [9] | outcome [10] | outcome [11] | outcome [12] | outcome [13] | Potency [14] | Potency [15] | outcome [16] | Potency [17]

CCCCCCCCCCCCCCC
inactive: Potency [1] | outcome [2] | Potency [3] | outcome [4] | outcome [18] | Potency [5] | outcome [6] | outcome [8] | outcome [9] | outcome [10] | outcome [11] | outcome [12] | outcome [13] | Potency [14] | Potency [15] | outcome [16] | Potency [17]

CCOC(=O)Nc1ccc2c(c1)N(C(=O)CCN1CCOCC1)c1ccccc1S2
inactive: Potency [1] | outcome [2] | Potency [3] | outcome [4] | outcome [6] | outcome [8] | outcome [9] | outcome [10] | outcome [11] | outcome [12] | outcome [13] | Potency [14] | Potency [15] | outcome [16] | Potency [17]

Source: PubChem BioAssay (Tox21)
